The values that follow come from PubChem BioAssay AID1259418 (Broad Institute, 2018).

Among all 3,400 compounds or so, about 840 (25%) were called active. About 11% were inconclusive and are not listed. These entries were drawn from the full list. Potency and affinity values are given separately. Unmarked numbers belong to inactive results.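 How the source made its calls: active means fitted half-maximal concentration of signal decrease at or below twice the sample's top tested concentration; inconclusive means flat curve between -70 and -30 percent, or poor fit; inactive means flat within 30 percent, signal rise, or potency above limit.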

The assay can be described thus: T. gondii growth inhibition with IFN-gamma, dose response, cell-based, ME49Luc, HeLa, luciferase, 72 h (AID 1259418). The following applies: T. gondii ME49Luc in IFN-y HeLa, hits give low values, -100% = high-dose IFN-γ control wells; at 19.5 µM unless noted.
`Cc1cccc(-c2nc(Cn3nnc(-c4nc(-c5ccccc5Cl)no4)c3C)c(C)o2)c1`: the max activity was 15.3% [at 10 µM]. Turning to `CCc1ccccc1NC(=O)Nc1ccc(-c2nc(-c3ccccc3)co2)cc1`, the max activity was 13.1% [at 5 µM]. For the molecule `Cc1nc(-c2ccc(F)cc2)sc1-c1ccc(SCc2ccc(Cl)cc2)nn1`, the max activity was -5.59% [at 1.35 µM]. Take `COc1cccc(C(=O)Nc2ccc(-c3nc(-c4ccc(C)cc4C)co3)cc2)c1`: the max activity is 37.5%.

In the case of `Cc1ccc(C)c(-c2coc(-c3ccc(NC(=O)C(C)C)cc3)n2)c1`, the max activity is 14.2%. With `COc1ccccc1-c1nc(Cn2nnc(-c3nc(-c4ccc(OC(C)C)cc4)no3)c2C)c(C)o1`, the max activity is -5.67% [at 1.35 µM]. As for `COc1cccc(-c2nc3c(s2)CN(C(=O)Nc2ccc(OC)cc2OC)CC3)c1`, the max activity was 52.4%. Consider `CC(C)OCCCNC(=O)CC1Nc2c3ccccc3nc(=S)n2C1=O` (stereo not given), for which the max activity was 19.5% [at 0.16 µM].

Regarding `CCOc1ccc(-c2nc3c(s2)CN(S(=O)(=O)c2ccc(F)cc2)CC3)cc1`, the max activity was 36.2%. Consider `CCc1nc(OCC(=O)N(CC)c2ccccc2)c2ccccc2n1`, for which the max activity was 9.96% [at 10 µM]. In the case of `CCN(C(=O)COc1nc(C)nc2ccccc12)c1ccccc1`, the max activity is 18.8% [at 0.68 µM]. As for `CSc1ccc(-c2noc(-c3nnn(Cc4nc(-c5cccc(Cl)c5)oc4C)c3C)n2)cc1`, the max activity is 12.2% [at 0.16 µM].

Take `Cc1ccc(NC(=O)CN2CCC3(CC2)N=C(c2ccc(Cl)cc2)C(=O)N3)cc1C`: the max activity is -6.27% [at 0.68 µM].

For the molecule `COc1ccc(-c2nc3c(s2)CN(S(=O)(=O)c2ccc(Cl)cc2)CC3)cc1`, the max activity is 8.74%. For `COc1ccc(-c2nc(Cn3c(=O)c4cccnc4n(-c4ccccc4)c3=O)c(C)o2)cc1`, the max activity is -4.3% [at 2.6 µM]. In the case of `CCc1c(C)sc2c1CCN(Cc1nc(-c3ccc(C)cc3)oc1C)C2c1ccccc1` (stereo not given) it was 11.6%; in that of `Cc1oc(-c2ccccc2)nc1Cn1nnc(-c2nc(-c3ccccc3Cl)no2)c1C`, 7.39%.

Take `COC(=O)c1cccc(NC(=O)Nc2ccc(-c3nc(-c4ccccc4)co3)cc2)c1`: the max activity was 9.82%. Consider `COc1cccc(C(=O)N2CCC3(CC2)Nc2ccc(C)c(C)c2-n2cccc23)c1`, for which the max activity was -8.8% [at 0.16 µM]. In the case of `O=C(C1CCC1)N1CC(=O)N2[C@H](CO)[C@H](c3ccc(Br)cc3)[C@H]2C1` it was 54.7%; in that of `CN(C)CC(=O)N1C[C@@H]2N[C@H](C1)C2c1ccc(-c2ccccc2F)cc1` (stereo not given in full), 5.96% [at 10 µM]. For the molecule `CN(C[C@H]1[C@H](c2ccccc2)[C@@H](CO)N1CC1CC1)C(=O)c1ccc(F)cc1`, the max activity is 49.7%. Take `CCc1nc(OCC(=O)Nc2cccc(Cl)c2)c2ccccc2n1`: the max activity is 20.4% [at 0.16 µM].

Consider `CCOc1ccc(-c2nc3c(s2)CN(S(=O)(=O)c2cccc(Cl)c2C)CC3)cc1`, for which the max activity was 15.9% [at 10 µM]. On to `Cc1ccc(C)c(-c2coc(-c3ccc(NC(=O)NCc4ccco4)cc3)n2)c1`, for which the max activity is -45.2% [at 1.35 µM]. With `Cc1nc(CCNC(=O)C2CCN(C(=O)c3ccc(F)cc3)CC2)cs1`, the max activity is 11.3% [at 2.6 µM]. Then `Cc1nc(CCNC(=O)C2CCN(C(=O)c3ccc(Cl)cc3)CC2)cs1`, with -28.7%; and `Cc1nc(CCNC(=O)C2CCN(C(=O)c3cccc(F)c3)CC2)cs1`, with -15.3%. For `COc1cccc(C(=O)N2CCC(C(=O)NCCc3csc(C)n3)CC2)c1`, the max activity was -13.8% [at 0.16 µM].

As for `O=C(C[C@H]1CC[C@H]2[C@@H](COC[C@@H](O)CN2C(=O)c2cc(Cl)cc(Cl)c2)O1)N1CCc2ccccc2C1`, the max activity is 26.3% [at 10 µM].

`CCCNC(=O)C[C@H]1CC[C@@H]2[C@H](COC[C@H](O)CN2C(=O)Nc2ccc(Cl)c(Cl)c2)O1`: the max activity is 33.9%.

In the case of `CCOc1ccc(-c2nc3c(s2)CN(S(=O)(=O)c2ccc(F)cc2F)CC3)cc1`, the max activity is 95.1%.

`Clc1ccc(-c2nc(NCc3cccs3)c3ccccc3n2)cc1`: the max activity was 13.5% [at 0.35 µM]. For `CCc1nc(OCC(=O)Nc2ccc(Br)cc2F)c2ccccc2n1`, the max activity is 35.6% [at 0.68 µM]. In the case of `O=S(=O)(c1ccc(F)cc1)N1CCCCN2[C@H](C1)[C@H](c1ccc(-c3cncnc3)cc1)[C@@H]2CO`, the max activity was 22.1% [at 10 µM]. Consider `CCOC(=O)Cc1ccc(NC(=O)Nc2ccc(-c3nc(-c4ccc(C)cc4C)co3)cc2)cc1`, for which the max activity is 11.1%. Regarding `Cc1ccc(-c2nc(Cn3nnc(-c4nc(-c5ccc(Cl)cc5)no4)c3C)c(C)o2)cc1`, the max activity is -14.4% [at 0.68 µM]. As to `Cc1cccc(C2=NC3(CCN(CC(=O)Nc4ccc(F)cc4F)CC3)NC2=O)c1`, the max activity was -4.98% [at 0.68 µM]. For `COc1cccc(CC(=O)Nc2ccc(-c3nc(-c4ccc(C)cc4C)co3)cc2)c1`, the max activity is -8.08% [at 1.35 µM]. In the case of `COC(=O)Cn1cc(CN2CCCC2c2cc(C(C)C)no2)c2cc(OC)ccc21` (stereo not given) it was 18.8% [at 0.35 µM]; in that of `CCn1cc(CN2CCCC2c2cc(C(C)C)no2)c2cc(OC)ccc21` (stereo not given), 5.61% [at 0.16 µM]; in that of `CCn1cc(CN2CCCC2c2cc(C(C)C)on2)c2ccccc21` (stereo not given), 8.42% [at 0.16 µM].

For the molecule `CCOC(=O)Cn1cc(CN2CCCC2c2c(C)noc2CC)c2ccccc21` (stereo not given), the max activity is 12.1% [at 0.16 µM]. `COc1ccc(CC(=O)N2CCC3(CC2)Nc2ccc(C)c(C)c2-n2cccc23)cc1`: the max activity was 9.26% [at 0.68 µM].

In the case of `COc1ccccc1NC(=O)N1CCc2nc(-c3ccc(C)cc3)sc2C1`, the max activity was 44.9%. As to `Cc1ccccc1-c1nc(CN2CCN(C(=O)Nc3ccc(Cl)cc3)CC2)c(C)o1`, the max activity is -10.3% [at 0.35 µM]. Then `CN(C)c1nc(N2CCOCC2)nc2c1CN(Cc1cccs1)CC2`, with 13.4% [at 5 µM]; and `Cc1nc(N2CCCC2)nc2c1CCN(C(=O)c1ccoc1C)CC2`, with -9.94% [at 0.3 µM]; and `CCOc1ccc(-c2nc3c(s2)CN(C(=O)Nc2cc(C)ccc2OC)CC3)cc1`, with 14.6%.

Regarding `COc1ccc(OCC(=O)N2CCC(C(=O)NCCc3csc(-c4ccccc4)n3)CC2)cc1`, the max activity is 12.9%.

Consider `COc1ccc(-c2nc3c(s2)CN(S(=O)(=O)c2ccc(NC(C)=O)cc2)CC3)cc1`, for which the max activity was 17.2% [at 10 µM]. Consider `CCCCCNC(=O)CCC1Nc2c3ccccc3nc(=S)n2C1=O` (stereo not given), for which the max activity is 12.1% [at 5 µM]. Regarding `Cc1nc(CCNC(=O)C2CCN(C(=O)c3ccccc3Cl)CC2)cs1`, the max activity is -5.21% [at 1.35 µM]. In the case of `CCOc1ccccc1C(=O)N1CCC(C(=O)NCCc2csc(-c3ccccc3)n2)CC1`, the max activity is -11.4% [at 5 µM]. For the molecule `O=C(NCCc1csc(-c2ccccc2)n1)C1CCN(C(=O)c2ccc(F)c(F)c2)CC1`, the max activity is 18% [at 5 µM]. On to `O=C(NCCc1csc(-c2ccccc2)n1)[C@H]1CCCN1C(=O)c1ccccc1Br`, for which the max activity is -16.7% [at 0.16 µM]. Turning to `Cc1ccccc1C(=O)N1CCC(C(=O)NCCc2csc(-c3ccccc3)n2)CC1`, the max activity was 23.4% [at 1.35 µM]. `O=C(NCCc1csc(-c2ccccc2)n1)C1CCN(C(=O)c2cccc(Cl)c2)CC1`: the max activity was 7.04% [at 0.68 µM]. With `O=C(Nc1ccc(-c2nc(-c3ccccc3)co2)cc1)Nc1cccc(Br)c1`, the max activity is 8.78% [at 10 µM]. Turning to `COc1ccc(CNc2nc(SCc3ccc(F)cc3)nc3ccccc23)cc1`, the max activity is 10.3%. `Fc1ccc(Nc2nc(SCc3ccccc3Cl)nc3ccccc23)cc1`: the max activity is 17.7% [at 0.68 µM].

Turning to `Fc1ccc(Nc2nc(SCc3cccc(Cl)c3)nc3ccccc23)cc1`, the max activity is -13.6% [at 1.35 µM]. Turning to `Fc1ccc(CSc2nc(Nc3ccc(F)c(F)c3)c3ccccc3n2)cc1`, the max activity was 9.75% [at 1.35 µM].

Regarding `CCOC(=O)CSc1nc(Nc2ccc(F)c(F)c2)c2ccccc2n1`, the max activity is -35.1% [at 0.35 µM]. In the case of `COc1cc(Nc2nc(SCc3ccc(Cl)cc3)nc3ccccc23)cc(OC)c1`, the max activity was 21% [at 5 µM]. `COc1ccc(-c2noc(C3CCCN3C(=O)c3sc(C)nc3C)n2)cc1` (stereo not given): the max activity was 11.1% [at 0.35 µM]. Then `COc1ccc(CNC(=O)CCC2N=C3c4ccccc4N=C(SCc4cc(=O)n5ccccc5n4)N3C2=O)cc1` (stereo not given), with 14.6% [at 1.35 µM]; and `Cc1csc(-c2csc(S(=O)(=O)N3CCC(Cc4ccccc4)CC3)c2)n1`, with -14% [at 0.35 µM]; and `O=C(CCC1Nc2c3ccccc3nc(=S)n2C1=O)NCc1ccc(F)cc1` (stereo not given), with 21.3%.

For `Cc1cccc(-c2nc(CSc3nc4c(c(=O)[nH]3)CN(Cc3ccc(F)cc3)CC4)c(C)o2)c1`, the max activity is 16.6% [at 0.16 µM].

For `CSc1ccc(-c2noc(-c3nnn(Cc4nc(-c5ccccc5)oc4C)c3C)n2)cc1`, the max activity is 13.9%. As to `COc1ccc(S(=O)(=O)Nc2ccc(-c3nc(-c4ccc(C)c(C)c4)co3)cc2)cc1`, the max activity was 54.5% [at 10 µM].

In the case of `CCn1nnc2c(NCCn3ccc4ccccc43)ncnc21`, the max activity is -27.3%. With `Cc1nc(-c2cc(S(=O)(=O)NCCN3CCC(C)CC3)c(C)s2)sc1C`, the max activity was 16.1% [at 0.35 µM].

For the molecule `Cc1nc(-c2cc(S(=O)(=O)N3CCC(C)CC3)c(C)s2)sc1C`, the max activity is -8.09% [at 0.68 µM].
